This note sets out measurements from PubChem BioAssay (Tox21).

Assay [1] can be described thus: qHTS assay to identify aromatase inhibitors - cell viability counter screen (AID 743084).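 Also: cells stimulated with testosterone during compound exposure; nearly all actives have a fitted effect of over 55% in size.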 Also: potency is read from the fitted curve at half-maximal effect. For orientation: In qHTS, concentration-response curves come from the screen itself.
Assay [2] is described as follows: qHTS assay to identify small molecule that activate the aryl hydrocarbon receptor (AhR) signaling pathway - cell viability counter screen (AID 743086). Also: nearly all actives have a fitted effect of over 45% in size. Also: potency is read from the fitted curve at half-maximal effect. An outline of the steps: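 Cytotoxicity counter screen: CellTiter-Fluor signal (30 min, 37 C) in 4000 HepG2 cells/well carrying the DRE-luciferase reporter, following 24 h compound exposure at 37 C.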
Assay [3] concerns the target Peroxisome proliferator-activated receptor gamma (Homo sapiens) (UniProt P37231). Briefly: qHTS assay to identify small molecule agonists of the peroxisome proliferator-activated receptor gamma (PPARg) signaling pathway (AID 743094; active = well fitted activation curve with a large enough effect in the signal ratio in the repeat runs, not every such curve was filed as active; the % refers to the signal ratio). An outline of the steps:
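Agonism was assessed in a beta-lactamase reporter system, HEK293H cells with a stably integrated UAS-bla construct under PPARg control; the 17 h treatment at 37C preceded a 1 h room-temperature FRET substrate read.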

Assay [4] has the same target. Briefly: qHTS assay to identify small molecule antagonists of the peroxisome proliferator-activated receptor gamma (PPARg) signaling pathway (AID 743191; calls by dose curve; also: series mostly up to about 63 µM; nearly all actives have a fitted effect of over 30% in size). An outline of the steps:
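Beta-lactamase reporter under UAS control in HEK293H PPARg-bla cells; compound treatment 17 h at 37C. Read-out: fluorescence intensity after 1 h room-temperature incubation with LiveBLAzer B/G FRET substrate.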

Assay [5] is described as follows: qHTS assay to identify small molecule antagonists of the peroxisome proliferator-activated receptor gamma (PPARg) signaling pathway - cell viability counter screen (AID 743194). Also: nearly all actives have a fitted effect of over 55% in size. An outline of the steps:
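Viability was measured as CellTiter-Glo luminescence in GeneBLAzer PPARg UAS-bla HEK293H cells. These cells had been exposed 17 h at 37 C to compounds together with rosiglitazone at 50 nM final, with the beta-lactamase readout taken in the same wells.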

Assay [6] is described as follows: qHTS assay for small molecule agonists of the antioxidant response element (ARE) signaling pathway (AID 743202; active = well fitted activation curve with a large enough effect in the signal ratio in the repeat runs, not every such curve was filed as active; the % refers to the signal ratio; also: potency is read from the fitted curve at half-maximal effect). Put shortly:
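Beta-lactamase reporter activity, read as fluorescence intensity, reflects ARE/Nrf2 pathway induction in HepG2 cells after 16 h compound exposure at 37 C; substrate loading was 2 h at room temperature.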

Assay [7] can be described thus: qHTS assay for small molecule agonists of the antioxidant response element (ARE) signaling pathway - cell viability counter screen (AID 743203; calls by dose curve; also: nearly all actives have a fitted effect of over 55% in size; also: potency is read from the fitted curve at half-maximal effect). Put shortly: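 ATP content via CellTiter-Glo luminescence served as the viability measure. Cells: ARE-bla HepG2, 2,000 per well. Exposure: 16 hrs, 37C/5% CO2.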
Assay [8] in a line: qHTS assay for small molecule activators of the heat shock response signaling pathway - cell viability counter screen (AID 743209). Also: nearly all actives have a fitted effect of over 50% in size. Put shortly: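 Compounds dissolved in DMSO were added to overnight-plated HSE-bla HeLa cells and left 5 h at 37 C. Cell viability was quantified by luminescence using CellTiter-Glo.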
Assay [9] can be described thus: qHTS assay to identify small molecule agonists of the peroxisome proliferator-activated receptor delta (PPARd) signaling pathway - cell viability counter screen (AID 743211). Also: nearly all actives have a fitted effect of over 55% in size. Put shortly:
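Luminescent ATP viability assay (CellTiter-Glo, 30 min RT) in UAS-bla HEK293H cells carrying the PPAR delta reporter construct, 3000 cells/well, after a 17 h compound treatment at 37 C.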

Assay [10] concerns the target Peroxisome proliferator-activated receptor delta (Homo sapiens) (UniProt Q03181). Description: qHTS assay to identify small molecule agonists of the peroxisome proliferator-activated receptor delta (PPARd) signaling pathway (AID 743212; calls by dose curve). Put shortly:
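Steps: seed PPARd-bla HEK293H cells; incubate 5 h, 37 C, 5% CO2; add compounds in DMSO; incubate, 37 C; add LiveBLAzer B/G FRET substrate; hold 2 h at room temperature; measure fluorescence.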

The nature of assay [11]: qHTS assay to identify small molecule antagonists of the peroxisome proliferator-activated receptor delta (PPARd) signaling pathway - cell viability counter screen (AID 743213). Also: nearly all actives have a fitted effect of over 50% in size. An outline of the steps:
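Luminescence from CellTiter-Glo, added after the bla read and incubated 30 min at room temperature, gives viability of HEK293H PPARd-bla cells exposed to compounds for 17 h at 37 C with 300 nM L165041.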

Assay [12] has as its target Peroxisome proliferator-activated receptor delta (Homo sapiens) (UniProt Q03181). Description: qHTS assay to identify small molecule antagonists of the peroxisome proliferator-activated receptor delta (PPARd) signaling pathway (AID 743215; active = well fitted inhibition curve with a large enough effect in the signal ratio in the repeat runs, not every such curve was filed as active; the % refers to the signal ratio;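 also: cells stimulated with agonist L165041 at 300 nM final during compound exposure; series mostly up to about 62 µM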). An outline of the steps:
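Here, a reporter line (HEK293H, beta-lactamase under a UAS) measures PPARd signaling. Compounds are tested against agonist L165041 at 300 nM final concentration over 17 h at 37 C, with fluorescence read after substrate.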

Assay [13] concerns the target Bile acid receptor (Homo sapiens) (UniProt Q96RI1). Briefly: qHTS assay to identify small molecule antagonists of the farnesoid-X-receptor (FXR) signaling pathway (AID 743217; active = well fitted inhibition curve with a large enough effect in the signal ratio in the repeat runs, not every such curve was filed as active; the % refers to the signal ratio; also: potency is read from the fitted curve at half-maximal effect). An outline of the steps: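 Test compounds are pin-transferred onto FXR-bla HEK 293T cells, then chenodeoxycholic acid is added at 50 uM final. After 16 h at 37 °C, LiveBLAzer B/G substrate is applied for 2 h at room temperature and fluorescence read.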

The nature of assay [14]: qHTS assay to identify small molecule agonists of the farnesoid-X-receptor (FXR) signaling pathway - cell viability counter screen (AID 743218). Also: nearly all actives have a fitted effect of over 45% in size. Also: potency is read from the fitted curve at half-maximal effect. An outline of the steps:
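Quantitative HTS counter screen measuring ATP-based viability via CellTiter-Glo luminescence in HEK 293T cells carrying a UAS-driven beta-lactamase reporter, after 16 h compound exposure at 37 C.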

In assay [15] the target is Bile acid receptor (Homo sapiens) (UniProt Q96RI1). Briefly: qHTS assay to identify small molecule agonists of the farnesoid-X-receptor (FXR) signaling pathway (AID 743220; active = well fitted activation curve with a large enough effect in the signal ratio in the repeat runs, not every such curve was filed as active; the % refers to the signal ratio). Put shortly: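 FXR-UAS-bla HEK 293T cells carrying a UAS-driven beta-lactamase reporter were plated for 5 h at 37C/5% CO2, then exposed to DMSO-dissolved Tox21 10K compounds for 16 h at 37C. A LiveBLAzer B/G FRET substrate was loaded for 2 h at room temperature before fluorescence reading.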

A short description of assay [16]: qHTS assay to identify small molecule antagonists of the farnesoid-X-receptor (FXR) signaling pathway - cell viability counter screen (AID 743221; active = well fitted cell-killing curve with a large enough effect in the repeat runs, not every such curve was filed as active; also: nearly all actives have a fitted effect of over 50% in size). Put shortly: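 In GeneBLAzer FXR-UAS-bla HEK 293T cells stimulated with 50 uM chenodeoxycholic acid (final), compounds acted for 16 h at 37 C. Viability was assessed afterwards by CellTiter-Glo luminescence.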
Assay [17] deals with Vitamin D3 receptor (Homo sapiens) (UniProt P11473). Description: qHTS assay to identify small molecule agonists of the vitamin D receptor (VDR) signaling pathway (AID 743222; calls by dose curve). Put shortly: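 Tox21 cell reporter format: VDR-bla line, 16 h compound exposure in 5% CO2 at 37C, then fluorescence intensity after 2 h with LiveBLAzer B/G FRET substrate.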
Assay [18] concerns the target Aryl hydrocarbon receptor (Homo sapiens) (UniProt P35869). Briefly: qHTS assay to identify small molecule that activate the aryl hydrocarbon receptor (AhR) signaling pathway (AID 743085). Also: nearly all actives have a fitted effect of over 15% in size. Also: potency is read from the fitted curve at half-maximal effect.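 As to activation: HG2L7.5c1 human HepG2 liver cells with stably integrated DRE-driven firefly reporter; series mostly up to about 70 µM.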 An outline of the steps: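 24 h compound exposure, 37C, HepG2-derived HG2L7.5c1 cells with DRE-responsive luciferase. Readouts: fluorescence viability, then luminescence at room temperature after 30 min.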

A short description of assay [19]: qHTS assay for small molecule activators of the heat shock response signaling pathway (AID 743210; active = well fitted activation curve with a large enough effect in the signal ratio in the repeat runs, with a control signal flat, not every such curve was filed as active; the % refers to the signal ratio;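 also: HeLa cells with beta-lactamase reporter driven by heat shock elements; series mostly up to about 63 µM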). An outline of the steps:
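Fluorescence from a cleaved B/G FRET substrate (2.5 h, room temp) reports HSE-driven beta-lactamase in HeLa cells treated 5 h at 37 C with DMSO-dissolved compounds.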

The target in assay [20] is Vitamin D3 receptor (Homo sapiens) (UniProt P11473). Briefly: qHTS assay to identify small molecule antagonists of the vitamin D receptor (VDR) signaling pathway (AID 743223; active = well fitted inhibition curve with a large enough effect in the signal ratio in the repeat runs, not every such curve was filed as active; the % refers to the signal ratio). Put shortly:
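Agonist 1alpha,25-dihydroxyvitamin D3 (3 nM in well) was added with each compound to VDR-bla cells preincubated 4 h. Cells stood 16 h at 37C, then FRET substrate 2 h at room temperature; fluorescence intensity recorded.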

“And” between values parts separate entries of the source, which are not always exact repeats. Equal values may be shown once. Results filed as inconclusive are left out. More than one record can exist for a structure, and the calls need not agree. The source made the active and inactive calls. Unless noted, calls follow the shape of the dose curve; as a rule, active = well fitted curve in the direction sought with a large enough effect in the repeat runs; inconclusive = weak or mixed curves; inactive = no such curve, though single readings can be large; an effect the other way counts as inactive or inconclusive.

Vitamin D3 receptor (Homo sapiens), sequence (P11473 whole entry, looked up): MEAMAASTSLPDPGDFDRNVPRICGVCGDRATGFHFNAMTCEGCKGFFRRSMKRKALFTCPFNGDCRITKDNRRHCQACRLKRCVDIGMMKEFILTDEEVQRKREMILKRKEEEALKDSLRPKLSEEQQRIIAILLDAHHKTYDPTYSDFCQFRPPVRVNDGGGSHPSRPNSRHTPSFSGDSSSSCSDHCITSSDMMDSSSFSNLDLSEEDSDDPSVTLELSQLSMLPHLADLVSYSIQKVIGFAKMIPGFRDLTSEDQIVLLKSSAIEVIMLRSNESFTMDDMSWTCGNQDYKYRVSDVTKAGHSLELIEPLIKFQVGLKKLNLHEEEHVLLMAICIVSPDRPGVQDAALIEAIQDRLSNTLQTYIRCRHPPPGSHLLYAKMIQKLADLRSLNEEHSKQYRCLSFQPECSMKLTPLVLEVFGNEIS
Peroxisome proliferator-activated receptor gamma (Homo sapiens), sequence (P37231 whole entry, looked up): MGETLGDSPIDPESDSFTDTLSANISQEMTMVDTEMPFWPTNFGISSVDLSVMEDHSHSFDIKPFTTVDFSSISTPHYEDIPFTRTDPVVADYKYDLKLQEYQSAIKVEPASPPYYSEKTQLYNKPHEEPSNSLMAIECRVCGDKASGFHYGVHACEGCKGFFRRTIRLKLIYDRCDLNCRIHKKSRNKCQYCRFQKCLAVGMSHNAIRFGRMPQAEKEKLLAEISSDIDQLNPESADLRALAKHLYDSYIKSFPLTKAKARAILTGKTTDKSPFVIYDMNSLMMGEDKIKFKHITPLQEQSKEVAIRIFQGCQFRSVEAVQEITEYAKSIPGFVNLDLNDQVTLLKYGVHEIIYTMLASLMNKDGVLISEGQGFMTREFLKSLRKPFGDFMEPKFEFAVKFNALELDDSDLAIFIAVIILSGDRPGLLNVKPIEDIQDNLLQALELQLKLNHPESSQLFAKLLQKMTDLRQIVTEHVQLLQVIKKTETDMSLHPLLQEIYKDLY
Peroxisome proliferator-activated receptor delta (Homo sapiens), sequence (Q03181 whole entry, looked up): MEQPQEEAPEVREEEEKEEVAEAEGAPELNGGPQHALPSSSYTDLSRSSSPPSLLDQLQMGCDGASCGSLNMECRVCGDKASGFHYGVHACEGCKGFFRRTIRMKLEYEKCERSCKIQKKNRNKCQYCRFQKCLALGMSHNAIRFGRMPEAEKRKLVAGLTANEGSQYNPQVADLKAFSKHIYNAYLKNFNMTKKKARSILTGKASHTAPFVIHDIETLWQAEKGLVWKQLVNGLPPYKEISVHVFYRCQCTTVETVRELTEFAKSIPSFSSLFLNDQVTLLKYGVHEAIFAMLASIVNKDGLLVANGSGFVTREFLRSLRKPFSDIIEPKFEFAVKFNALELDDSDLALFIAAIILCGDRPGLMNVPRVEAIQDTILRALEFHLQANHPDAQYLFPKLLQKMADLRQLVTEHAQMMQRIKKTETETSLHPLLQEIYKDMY
Bile acid receptor (Homo sapiens), sequence (Q96RI1 whole entry, looked up): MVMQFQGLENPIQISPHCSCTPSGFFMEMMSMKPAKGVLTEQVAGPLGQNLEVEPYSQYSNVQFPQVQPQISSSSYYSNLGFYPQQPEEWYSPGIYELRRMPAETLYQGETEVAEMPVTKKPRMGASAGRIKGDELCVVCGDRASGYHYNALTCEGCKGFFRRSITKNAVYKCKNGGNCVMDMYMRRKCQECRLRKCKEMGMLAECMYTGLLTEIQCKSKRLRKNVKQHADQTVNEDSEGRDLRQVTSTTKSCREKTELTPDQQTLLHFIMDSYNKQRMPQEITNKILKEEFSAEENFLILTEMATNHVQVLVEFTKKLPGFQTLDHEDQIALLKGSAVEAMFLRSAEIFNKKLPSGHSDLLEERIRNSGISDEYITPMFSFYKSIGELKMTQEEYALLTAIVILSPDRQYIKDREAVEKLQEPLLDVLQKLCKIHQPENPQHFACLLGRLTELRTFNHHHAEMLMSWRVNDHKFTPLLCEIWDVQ
Aryl hydrocarbon receptor (Homo sapiens), sequence (P35869 whole entry, looked up): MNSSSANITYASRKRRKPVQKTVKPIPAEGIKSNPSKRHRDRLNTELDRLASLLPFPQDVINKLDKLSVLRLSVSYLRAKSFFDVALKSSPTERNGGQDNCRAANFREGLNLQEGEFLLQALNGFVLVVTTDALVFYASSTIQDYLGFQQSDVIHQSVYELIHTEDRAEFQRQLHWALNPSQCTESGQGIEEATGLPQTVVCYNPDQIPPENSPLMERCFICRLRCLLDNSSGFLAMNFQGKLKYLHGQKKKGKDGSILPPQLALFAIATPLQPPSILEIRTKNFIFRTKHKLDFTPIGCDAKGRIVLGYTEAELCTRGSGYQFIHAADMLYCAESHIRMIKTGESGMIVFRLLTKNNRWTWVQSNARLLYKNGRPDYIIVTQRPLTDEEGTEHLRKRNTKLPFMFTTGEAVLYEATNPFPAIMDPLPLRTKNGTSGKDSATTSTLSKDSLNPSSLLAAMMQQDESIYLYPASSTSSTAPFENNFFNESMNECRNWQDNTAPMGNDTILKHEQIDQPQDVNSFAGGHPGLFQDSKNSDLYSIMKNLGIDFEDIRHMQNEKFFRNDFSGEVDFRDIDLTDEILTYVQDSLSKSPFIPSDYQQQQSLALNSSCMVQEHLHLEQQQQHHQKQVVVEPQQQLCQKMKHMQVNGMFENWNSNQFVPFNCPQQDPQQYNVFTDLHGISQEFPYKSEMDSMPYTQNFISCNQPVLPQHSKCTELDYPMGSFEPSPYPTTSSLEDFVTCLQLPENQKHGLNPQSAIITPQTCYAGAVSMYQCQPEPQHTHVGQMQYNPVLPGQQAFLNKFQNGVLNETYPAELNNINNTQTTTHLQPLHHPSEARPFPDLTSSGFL

On to `CCOC(=O)C(C)Oc1ccc(Oc2cnc3cc(Cl)ccc3n2)cc1` (configuration not stated), for which the Potency result in assay [1], in assay [2], in assay [4], in [5], in [6] and in [7] was “inactive” in each case. For the same compound, the Potency result in assay [8], in [9], in [11], in assay [13], in [14] and in assay [16] was “inactive” each time. For the same compound, the outcome in [3], in assay [10], in [12], in assay [15] and in assay [17] was inactive.

With `Nc1ccc(N)c(Cl)c1`, the Potency is 61 µM (active) and inactive in [1]; 54.4 µM (active) and 15.4 µM (active) in [18]; 27.3 µM (active) in assay [6]; 68.5 µM (active) and inactive in assay [7]. Moreover, the Potency entry in [2], in [5], in assay [9], in assay [11], in [14] and in [16] was “inactive” each time. Moreover, the compound was classed as inactive in assay [10], in assay [12] and in [17].

As to `CC1=CC(C)(C)Nc2ccccc21`, the Potency result in assay [1], in assay [2], in [4], in assay [5], in [6] and in [7] was “inactive” throughout. In addition, the Potency result in assay [8], in assay [9], in [11], in [14] and in assay [16] was “inactive” each time. Besides, the outcome in assay [3], in [19], in assay [10], in [12] and in assay [17] was inactive.

As to `Clc1ccc(Sc2cc(Cl)c(Cl)cc2Cl)cc1`, the Potency entry in assay [1], in [2], in [5], in assay [6], in assay [7] and in assay [8] was “inactive” throughout. The Potency entry in [9], in [11], in [14] and in [16] was “inactive” in each case. The result in [3], in assay [17] and in assay [20] was inactive.

With `C=C[C@H]1CN2CC[C@H]1C[C@@H]2[C@@H](O)c1ccnc2ccc(OC)cc12`, the Potency result in assay [1], in assay [2], in assay [5], in [6], in assay [7] and in assay [9] was “inactive” throughout. Also, the Potency result in assay [11] and in assay [16] was “inactive” each time. Further, the call in [10] and in assay [12] was inactive. In addition, in assay [14], the Potency was 24.1 µM (active) and inactive.

Turning to `c1ccc2c(c1)ccc1ncccc12`, the Potency entry in assay [1], in [2], in [4], in assay [5], in assay [7] and in assay [8] was “inactive” throughout. Also, the Potency entry in assay [9], in assay [11], in [14] and in assay [16] was “inactive” in each case. Further, the compound was classed as inactive in assay [3], in [19] and in assay [12].

As for `CC1(C)C(C=C(Cl)Cl)C1C(=O)OCc1cccc(Oc2ccccc2)c1` (configuration not stated), the Potency entry in assay [1], in assay [18], in [2], in assay [6], in [7] and in assay [8] was “inactive” throughout. In addition, the Potency entry in [9], in [11], in [14] and in [16] was “inactive” throughout. The result in assay [19], in assay [10], in [12], in assay [17] and in assay [20] was inactive.

With `Nc1ccc2c(O)cc(S(=O)(=O)O)cc2c1`, the Potency entry in [1], in [18], in assay [7], in [8], in assay [9] and in [11] was “inactive” each time. In addition, the Potency result in assay [14] and in assay [16] was “inactive” each time. For the same compound, the Potency in [2] was 9.7 µM (active). Moreover, the result in assay [19], in assay [10] and in assay [12] was inactive.

As to `CCCN1C=CN(C)C1`, the Potency entry in assay [1], in assay [18], in assay [2], in assay [5], in assay [6] and in assay [7] was “inactive” each time. Besides, the Potency result in assay [8], in assay [9], in assay [11], in assay [13], in assay [14] and in assay [16] was “inactive” each time. Also, the outcome in assay [10], in assay [12], in assay [15], in assay [17] and in assay [20] was inactive.

For the compound `CN(Cc1cnc2nc(N)nc(N)c2n1)c1ccc(C(=O)N[C@@H](CCC(=O)O)C(=O)O)cc1`, the Potency entry in assay [1] and in assay [2] was “inactive” in each case. Besides, the Potency is 9.7 nM (active) and 59.6 nM (active) in [6]; 6.1 nM (active) and 47.3 nM (active) in assay [7]; 0.376 µM (active) in assay [13]. Also, the call in assay [19] and in assay [15] was inactive.

On to `c1ccc2c(c1)ccc1cc3c(ccc4ccccc43)cc12`, for which the Potency entry in assay [1], in [2], in assay [7], in assay [8], in assay [9] and in assay [11] was “inactive” throughout. Moreover, the Potency result in assay [13], in assay [14] and in assay [16] was “inactive” each time. The Potency in [18] was 958 nM (active) and 121 nM (active); in assay [6] it was 538 nM (active) and 959 nM (active). The call in assay [19], in [10], in assay [12] and in [15] was inactive.

`NCCN`: the Potency result in [1], in assay [18], in [2], in [6], in assay [7] and in assay [9] was “inactive” throughout. The Potency entry in assay [16] is “inactive”. For the same compound, the outcome in [19], in assay [10] and in assay [12] was inactive.

For `CCCCCCOCCOCCO`, the Potency result in assay [1], in [18], in [2], in assay [5], in [6] and in assay [7] was “inactive” each time. In addition, the Potency entry in assay [9], in assay [11], in assay [13], in assay [14] and in assay [16] was “inactive” in each case. Moreover, the compound was classed as inactive in [19] and in assay [15].
